Only some compounds are listed: those with a hit (about 7.4% of all), similar ones and a draw of the others.
ELG1 genotoxic – qHTS screen for small molecules that induce genotoxicity in human embryonic kidney (HEK293T) cells expressing luciferase-tagged ELG1. 330,000 compounds, 1.3% hits. Potency, µM (titrated, usually from 46 µM), for the others: at the highest dose activity change, positive = activation, most hits filed as activators. HEK293T ELG1-luciferase reporter, luminescence, 16 h. AID 504466, 2011; also: % of control where 0% means no effect; nearly all actives have a fitted effect of over 60% in size
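Genotoxicity was scored as increased ELG1-luciferase reporter signal, measured by ONE-Glo luminescence (30 min, room temperature). Compound or vehicle exposure of the HEK293T reporter cells lasted 16 hr at 37°C.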
Rab9 promoter act – qHTS Assay for Rab9 Promoter Activators. Huh7 Rab9 promoter-luciferase reporter, luminescence, 24 h. Potency, µM (doses to about 9.22 µM), without a hit: at the highest dose activation, negative = inhibition, most hits filed as activators. 320,000 compounds, 2.8% hits. AID 485297, 2010; also: % of control where 0% means no effect; nearly all actives have a fitted effect of over 60% in size
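Rab9 promoter-driven luciferase in stably transfected Huh7 cells; 1500 cells/well rested 2 h, exposed to compound in DMSO for 24 h at 37 °C, 5% CO2. Luminescence read 10 min after adding luciferase reagent at ambient temperature.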
NPC1 promoter act – qHTS Assay for NPC1 Promoter Activators. Potency, µM (titrated, usually from 9.22 µM), inactives show top-dose activation, usual class: activators. 320,000 compounds, 2.4% hits. AID 485313, 2010. Huh7 NPC1 promoter luciferase reporter, 24 h; also: % of control where 0% means no effect; nearly all actives have a fitted effect of over 60% in size
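Stable NPC1-promoter luciferase Huh7 line; cpd (DMSO) 24 h, 37 °C, 5% CO2; Amplite luciferase reagent 10 min RT; luminescence readout. qHTS format.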
SMN2 splice enh – qHTS Assay for Enhancers of SMN2 Splice Variant Expression. 210,000 compounds, 2.8% hits. Potency, µM (doses to about 46.1 µM), without a hit: at the highest dose activity change, positive = activation, most hits filed as activators. HEK293 SMN2-luciferase splicing reporter, luminescence, 30-36 h; also: % of control where 0% means no effect; nearly all actives have a fitted effect of over 55% in size
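HEK293 cells carry an SMN2 […]–luciferase reporter in which exon 7 inclusion puts luciferase in frame. Cells were plated 10-12 h before compound addition, then incubated 30-36 h at 37C. ONE-Glo luminescence was read; sodium butyrate at 4.5 mM final served as control.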
FLuc counter – qHTS profiling assay for firefly luciferase inhibitor/activator using purifed enzyme and Km concentrations of substrates (counterscreen for miR-21 project) | Luciferin 4-monooxygenase (Photinus pyralis), P08659 | purified FLuc, Km substrates, luminescence inhibition | Potency, µM (doses to about 57.5 µM), for inactives: at the highest dose activity change, negative = inhibition, actives largely listed as inhibitors | 360,000 compounds, 6.9% hits | AID 588342, 2011;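 also: plate controls were vehicle for no effect and reference inhibitor for full effect; nearly all actives have a fitted effect of over 55% in size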
Target sequence (P08659 whole entry, looked up): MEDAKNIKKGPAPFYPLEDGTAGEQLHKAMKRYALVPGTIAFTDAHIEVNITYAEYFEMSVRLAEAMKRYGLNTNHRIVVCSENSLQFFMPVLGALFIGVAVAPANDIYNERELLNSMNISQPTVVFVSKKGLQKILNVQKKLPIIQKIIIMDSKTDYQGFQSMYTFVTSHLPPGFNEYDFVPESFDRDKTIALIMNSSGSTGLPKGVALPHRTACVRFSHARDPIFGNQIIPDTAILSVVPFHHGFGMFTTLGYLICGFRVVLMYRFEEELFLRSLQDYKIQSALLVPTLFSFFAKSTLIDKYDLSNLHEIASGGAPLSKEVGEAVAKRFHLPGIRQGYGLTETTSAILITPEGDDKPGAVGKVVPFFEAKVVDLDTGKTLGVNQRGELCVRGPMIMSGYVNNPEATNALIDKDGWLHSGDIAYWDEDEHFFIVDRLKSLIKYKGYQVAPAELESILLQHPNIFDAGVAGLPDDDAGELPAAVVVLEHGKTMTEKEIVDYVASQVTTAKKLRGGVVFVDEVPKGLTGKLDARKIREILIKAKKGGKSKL
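Biochemical qHTS of compounds, final roughly 60 µM downward over six points, against 10 nM purified firefly luciferase using Km concentrations of substrates (10 uM D-luciferin, 10 uM ATP) in Tris acetate pH 7.5 buffer; luminescence output.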
Luc counter – Counterscreen for Luciferase (Kinase-Glo TM) Inhibition | Luciferin 4-monooxygenase (Photuris pensylvanica), Q27757 | Potency, µM (top dose mostly 38.3 µM), without a hit: at the highest dose activity change, negative = inhibition, usual class: inhibitors | 200,000 compounds, 0.28% hits | Kinase-Glo luciferase, ATP luminescence, 8 min; also: % is scaled to controls: 0 for no effect and ±100 for the full control effect; nearly all actives have a fitted effect of over 60% in size
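Luminescence was the read-out, taken after 8-minute incubation at ambient temperature. Luciferase turned over luciferin with 10 uM ATP in imidazole pH 7.2 buffer containing KCl, MgCl2, Tween 20 and BSA.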
Numbers without * were called inactive; ? = inconclusive; nt = not tested or not shown; [ ] = another dose, or the depositor's remark. Calls follow the shape of the dose curve; as a rule, active = well fitted curve in the direction sought with a large enough effect; inconclusive = small, poorly fitted or top-dose-only effect, or another doubt; inactive = no such curve, though single readings can be large; an effect the other way counts as inactive or inconclusive. Potency is read from the fitted curve at half-maximal effect.

SMILES	ELG1 genotoxic	Rab9 promoter act	NPC1 promoter act	SMN2 splice enh	FLuc counter	Luc counter
O=c1oc(-c2cccs2)nc2ccccc12	4%	3%	1%	?	6%[2.3 µM]	-9%
N#C/C(=C\c1ccc(O)c(O)c1)C(=O)Nc1cccc2ncccc12	-27%	-1%	-1%	nt	?	nt
CCOC(=O)Cn1cnc2c(sc3nc(C)cc(C)c32)c1=O	?	?	?	nt	12µM*	nt
CCc1ccc(-c2cn(-c3nc(C)cc(C)n3)c(=N)o2)cc1	-8%	0%	2%	2%	5.4µM*	-4%
COc1ccc(-c2cc(C(F)(F)F)n3nc(C(=O)Nc4ccccc4SC)cc3n2)cc1OC	nt	nt	nt	4%	4%	nt
COc1ccc(C(=O)Oc2ccc(C(C)=O)cc2)c(OC)c1	9%	3%	-1%	7%	12µM*	1%
O=c1cc(-c2ccc(O)c(O)c2)oc2ccccc12	nt	nt	nt	14µM*	nt	-9%
COc1ccccc1C(=O)Nc1nc2ccc(S(C)(=O)=O)cc2s1	10%	?	27%	1%	?	-4%
Cc1ccc(-n2nc(CO)c(C(=O)NCc3cccs3)n2)cc1C	nt	nt	nt	-15%	-14%	nt
Cc1cc(C)c2nc(NC(=O)c3ccc(OCC4CCCO4)cc3)sc2c1 (stereo not drawn)	-3%	-25%	-18%	-59%	11µM*	1%
CCOC(=O)c1ccc(NC(=O)CCSCCc2ccccn2)cc1	14%	-9%	-1%	-5%	3%	3%
O=C(COC(=O)c1cccc(-n2cnnn2)c1)c1ccccc1	19%	28%	16%	nt	?	nt
O=[N+]([O-])c1ccc(N=Cc2sc3ccccc3c2O)cc1	8.2µM*	?	22%	25µM*	?	-5%
Cc1cc(N2CCOCC2)ccc1/C=C\[N+](=O)[O-]	-21%	12%	-7%	?	24µM*	-3%
COC(=O)/C=c1/sc2n(c1=O)CCN=2	0%	1%	0%	-8%	2%	11%
Cc1sc(NC(=O)C2c3ccccc3Oc3ccccc32)c(C(=O)OC(C)C)c1C	nt	nt	nt	6%	1%	nt
O=S(=O)(/N=C(/c1ccc(F)cc1)N1CCCCC1)c1ccc(Cl)cc1	2%	-1%	0%	nt	4%	nt
COc1cc(OC)c(C(=O)OCC(=O)NCCc2ccccc2)cc1OC	-1%	1%	-4%	16%	-4%	2%
COc1ccccc1N1CC=C(c2cccc([N+](=O)[O-])c2)NC1=O	-3%	-3%	-3%	nt	-28%	nt
Cc1ccc(Nc2nc3ccccc3[nH]2)nc1	?	2.8µM*	2.8µM*	11µM*	13µM*	-1%
COc1ccc(-c2nnc(-c3cc4ccccc4oc3=O)o2)cc1	16%	24%	2%	?	-1%	4%
COc1ccc(C2NN=C(c3ccc(C)cc3)S2)cc1 (stereo not drawn)	?	0.63µM*	92%	nt	1.2µM*	nt
COc1ccccc1CNC(=O)CN(C)S(=O)(=O)c1ccc2c(c1)c(=O)n(C)c(=O)n2C	0%	-1%	1%	nt	-2%	nt
COc1cccc(/C=N/Nc2nc3ccccc3[nH]2)c1O	?	-16%	-24%	nt	2.7µM*	nt
Cn1c(O)c(N=Nc2ccccc2[N+](=O)[O-])c2ccccc21	?	?	3.5µM*	nt	?	nt
SMILES	ELG1 genotoxic	Rab9 promoter act	NPC1 promoter act	SMN2 splice enh	FLuc counter	Luc counter
N#Cc1cc2c(nc1SCC(=O)Nc1sc3c(c1C#N)CCC3)CCC2	13%	?	?	5%	2%	-1%
COc1ccc(-c2coc3cc(OC)cc(OC)c3c2=O)cc1	?	?	?	7%	15µM*	-4%
C/C(=N\NC(=O)c1ccc(OC2OCCOC2Oc2ccc(C(=O)N/N=C(\C)c3ccncc3)cc2)cc1)c1ccncc1 (stereo not drawn)	11%	-15%	-9%	nt	-13%	nt
c1ccc(Sc2cnc3ccccc3n2)cc1	nt	nt	nt	11%	21µM*	-7%
O=C(/C=C/c1ccccc1)NC(=S)Nc1ncccn1	4%	0%	1%	nt	17µM*	nt
CCCC(=O)Nc1nn(CC)c2nc3ccc(C)cc3cc12	-1%	7%	24%	nt	-5%	nt
Cc1nnc(NC(=O)c2ccc(-c3ccc(Cl)cc3)o2)s1	4%	8%	0%	nt	-14%	nt
CNC(=O)c1sc2nc(-c3ccc(OC)cc3)cn2c1C	2.1µM*	0.89µM*	1.6µM*	nt	3.4µM*	4%
c1ccc(-c2ncc(CSc3nncn3-c3ccccc3)s2)cc1	0%	1%	1%	-55%	0%	7%
O=C(Nc1cccc(NC(=O)c2ccccc2)n1)c1ccccc1	0%	0%	-1%	nt	9.5µM*	nt
CN(Cc1nccs1)C(=O)C1CCC(=O)N(CCc2ccc(Cl)cc2)C1 (stereo not drawn)	0%[9.26 µM]	0%	-1%	nt	1%	nt
COc1ccc(NC(=O)CSc2ncccc2C(=O)O)cc1OC	nt	nt	nt	nt	-10%	nt
COC(=O)c1c(-c2cccs2)csc1NC(=O)c1cccnc1	6%	?	28%	-1%	17µM*	-5%
COC(=O)c1ccc(/C=N/Nc2nc(-c3ccccc3)cs2)cc1	6%	20%	12%	nt	-2%	nt
Cc1[nH]c2ccccc2c1/C=N/NC(=O)c1cccc(Br)c1	0%	0%	0%	nt	?	nt
NC(=O)c1ccc(-n2nnnc2SCC(=O)Nc2ccccc2F)cc1	0%	0%[1.84 µM]	-1%	nt	-2%	nt
N[C@@H](Cc1cc(-c2ccc(Cl)cc2Cl)cc(CP(=O)(O)O)c1O)C(=O)O	nt	nt	nt	nt	nt	3%
COc1ccccc1-c1noc(-c2ccccc2C(=O)Nc2ccccc2)n1	4%	26%	11%	-3%	11µM*	8%
CC(=O)c1ccc(NC(=O)CCc2c(C)nn(-c3ccc(N4CCCCC4)nn3)c2C)cc1	nt	nt	nt	nt	8.5µM*	nt
COc1ccc(CNC(=O)c2cc(Nc3ccc(C)cc3C)nc3ccccc23)cc1	nt	nt	nt	-11%	8.5µM*	nt
